Measurements reported in PubChem BioAssay (NCATS).
Values without a mark were called inactive. The call rests on the fitted dose curve; in most records, active means well fitted activation curve with a large enough effect; inconclusive means small, poorly fitted or top-dose-only effect; inactive means no such curve, though single readings can be large or run the other way.

These compounds were tested against Cytochrome P450 3A4 (Homo sapiens) (UniProt P08684) (assay: qHTS Assay for Activators of Cytochrome P450 3A4 (AID 885; further: nearly all actives have a fitted effect of over 65% in size)). Settings: recombinant CYP3A4, Luciferin-PPXE luminescence, 60 min; series mostly up to 57.1 µM; activity change, positive = activation: at the top concentration.
In short: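 Human CYP3A4 dealkylates Luciferin-PPXE to luciferin, which luciferase detection converts to light. Substrate was at its KM (25uM), buffer 200mM KPO4, reaction 60 min at RT.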

Sequence of Cytochrome P450 3A4 (Homo sapiens) (P08684 whole entry, looked up): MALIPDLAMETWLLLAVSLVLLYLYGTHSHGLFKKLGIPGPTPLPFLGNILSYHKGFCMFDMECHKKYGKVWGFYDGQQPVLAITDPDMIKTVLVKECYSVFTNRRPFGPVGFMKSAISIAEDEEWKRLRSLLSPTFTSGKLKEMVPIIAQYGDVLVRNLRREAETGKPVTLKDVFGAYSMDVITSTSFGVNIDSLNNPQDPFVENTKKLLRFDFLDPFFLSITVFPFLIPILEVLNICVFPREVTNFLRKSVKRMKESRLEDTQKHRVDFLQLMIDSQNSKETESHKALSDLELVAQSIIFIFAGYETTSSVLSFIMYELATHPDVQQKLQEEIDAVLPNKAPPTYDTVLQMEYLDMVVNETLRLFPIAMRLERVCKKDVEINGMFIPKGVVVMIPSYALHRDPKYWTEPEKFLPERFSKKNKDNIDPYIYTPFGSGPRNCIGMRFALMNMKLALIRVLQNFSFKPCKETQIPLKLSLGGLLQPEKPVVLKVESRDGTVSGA

| SMILES | activity change, positive = activation [%] |
| --- | --- |
| OC1c2ccccc2-c2nc3ccccc3cc21 (stereo not given) | -58.7 |
| C=C(CC1([C@@H](NP(=O)(c2ccccc2)c2ccccc2)[C@H]2C[C@@H]2CCN(C(=O)OCC)S(=O)(=O)c2ccc(C)cc2)CC1)c1ccccc1 | -97.7 |
| COC(=O)C1(C)C=C2C(=C(c3ccccc3)C(=O)C2C)CN1 (stereo not given) | -78.6 |
| CCCCCC1=C2CNC(CCC)(C(=O)OC)C=C2C(C)C1=O (stereo not given) | -81.2 |
| COC(=O)[C@H]1C[C@@H]1[C@H](NC(=O)c1cc(C)on1)c1ccccc1 | -31.7 |
